This is a sample that favours compounds with a hit; in the whole collection about 4.1% have one here.
hcDAF12 agonist = activates DAF-12 receptor from parasite H. contortus. HEK293 hcDAF-12 lit1-tk-luc reporter, luminescence; 0% DMSO, 100% Δ7-dafachronic acid. activation, % at 6.8 µM. hit rate 1.4% among 370,000;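 active = activation above the mean of all tested compounds plus 3 SD, cut at about 5.5% in these data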;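 also: 100% = response to 3 µM Δ7-dafachronic acid high control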
hgDAF-12 ag = activates the H. glycines DAF-12 receptor ligand-binding domain. hit rate 1.8% among 370,000. HEK293 GAL4-hgDAF12 UAS-luciferase reporter, agonist luminescence; normalized to butyrate control. activation, % at 6.8 µM. AID 687014;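 active = activation above a cutoff set at the mean of all screened compounds plus 3 SD, cut at about 10% in these data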;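 also: 0% = DMSO wells and 100% = sodium butyrate wells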
DAX1 inh-1 = NR0B1 (DAX1) inhibition. hit rate 0.99% among 340,000. inhibition, % at 6.75 µM. HEK293 Gal4-DAX1 luciferase reporter, luminescence. AID 504766;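 active = inhibition above the mean over all tested compounds plus 3 SD, cut at about 4.2% in these data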;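 also: 0% = DAX1-transfected cells with DMSO and 100% = empty-vector control cells with DMSO; inhibition shows as a rise in luminescence from relieved DAX1 repression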
ssDAF12 agonist = activators of S. stercoralis DAF-12 nuclear receptor | HEK293 ssDAF-12/GRIP1 lit1-tk-luc reporter, luminescence; % of 3 µM dafachronic acid response | activation, % at 6.8 µM | hit rate 1% among 370,000 | AID 652126;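 active = activation above the mean over all tested compounds plus 3 SD, cut at about 0.9% in these data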;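 also: 0% = DMSO-only wells and 100% = 3 µM delta7-dafachronic acid wells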
DAX1 inh-2 = inhibitors of DAX1 repression of SF-1 activated StAR promoter; HEK293T StAR-luciferase reporter, SF-1/DAX-1 repression relief; inhibition, % at 6.8 µM; hit rate 1.1% among 370,000;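 active = inhibition above the mean over all tested compounds plus 3 SD, cut at about 3.6% in these data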;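 also: 0% = DAX-1 cells with DMSO and 100% = cells lacking DAX-1 with DMSO; higher inhibition means more luminescence from relief of DAX-1 repression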
LXR ag = counter-screen for hcDAF-12 agonists: agonists of human LXR-beta. activation, % at 6.8 µM. 3,400 tested, under 10 active. shares compounds with hcDAF12 agonist. HEK293 Gal4-LXR tk-luc reporter, luminescence, 24 h; normalized: DMSO 0%, positive control 100%;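 active = mean percent activation of the reporter above a cutoff set as the average over tested compounds plus their standard deviation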
Target sequence (P55055 whole entry, looked up, the tested form may be a part): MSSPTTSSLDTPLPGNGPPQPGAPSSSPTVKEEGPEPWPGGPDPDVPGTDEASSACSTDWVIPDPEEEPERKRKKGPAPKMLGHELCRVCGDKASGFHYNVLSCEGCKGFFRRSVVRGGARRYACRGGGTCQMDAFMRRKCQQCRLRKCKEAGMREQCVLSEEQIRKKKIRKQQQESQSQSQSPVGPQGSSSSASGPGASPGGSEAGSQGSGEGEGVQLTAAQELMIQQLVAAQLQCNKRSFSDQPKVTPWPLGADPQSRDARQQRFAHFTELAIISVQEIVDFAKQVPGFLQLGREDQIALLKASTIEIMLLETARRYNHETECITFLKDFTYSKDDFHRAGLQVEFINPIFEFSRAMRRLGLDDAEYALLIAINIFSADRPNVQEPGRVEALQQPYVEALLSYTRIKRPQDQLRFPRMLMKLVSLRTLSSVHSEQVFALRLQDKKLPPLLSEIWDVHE
hcDAF12 ag = confirmation of H. contortus DAF-12 agonists | HEK293 hcDAF-12 lit1-tk-luc reporter, luminescence; % of Δ7-dafachronic acid response | AID 743032 | hit rate 61% among 3,400 | shares compounds with hcDAF12 agonist | activation, % at 6.8 µM;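 active = mean activation across triplicate tests above the threshold derived from the earlier primary screen, cut at about 5.5% in these data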;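 also: 0% = DMSO only wells and 100% = 3 µM Δ7-dafachronic acid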
hgDAF12 conf = confirmation of H. glycines DAF-12 agonists | hit rate 80% among 3,300 | AID 743050 | activation, % at 6.8 µM | shares compounds with hgDAF-12 ag | HEK293 GAL4-hgDAF12 luciferase reporter, agonist mode; percent of butyrate response;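 active = mean activation over triplicate wells above the hit cutoff derived from the earlier primary screen, cut at about 11% in these data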;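 also: 0% = DMSO low control and 100% = 2 mM sodium butyrate high control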
LXR ag 2 = activates human LXR-beta, counter-screen for DAF-12 agonists | shares compounds with hgDAF-12 ag | HEK293 Gal4-LXR luciferase reporter, 24 h | activation, % at 6.8 µM | 3,300 tested, under 10 active;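 active = mean activation of the triplicate above a set limit carried over from the primary screen, none filed active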
* = called active by the depositor; x = no result shown.

SMILES | hcDAF12 agonist | hgDAF-12 ag | DAX1 inh-1 | ssDAF12 agonist | DAX1 inh-2 | LXR ag | hcDAF12 ag | hgDAF12 conf | LXR ag 2
Cc1ccccc1-c1nnc(-c2ccccc2)o1 | 7.8* | 13.5* | 3.4 | 0.6 | 1.8 | 0.8 | 9.3* | 17.3* | 0.8
N/C(=N\OC(=O)c1cccs1)c1cccc(Br)c1 | 2.1 | 8.6 | 2.6 | 0.2 | 1.9 | x | x | x | x
O=C(N/N=C/c1c[nH]c2ccccc12)c1cc(-c2ccc(-c3ccccc3)cc2)n[nH]1 | 7.8* | 14.5* | 0.8 | 0.9 | 1.4 | 0.2 | 4.4 | 0.5 | 0.1
COCc1cc(N2CCNC[C@@H]2C)ccc1N1C[C@@H](C)O[C@@H](C)C1 | -1.6 | 0.4 | x | -1.1 | 1.2 | x | x | x | x
CC1=NC(=O)C(N=Nc2cccc(O)c2)N1c1ccccc1 (configuration not stated) | 9.3* | 14.2* | 2.2 | 0.2 | 1.2 | 0.8 | 12.4* | 16.3* | 0.6
O=c1c2ccccc2oc2cc(NCCCn3ccnc3)ccc12 | 7.2* | 13.9* | 1.3 | 1.2* | 3.7* | 1.2 | 5.4 | 17.2* | 0.9
C/C(=N\NC(=O)c1nnn(-c2nonc2N)c1CSc1ccc(C)cc1)c1cccnc1 | -1.2 | -2.4 | 0.4 | -1.2 | 1.4 | x | x | x | x
S=C(Nc1ccc(Cl)cc1)c1nc2ccccc2[nH]1 | 7.3* | 18.4* | 1.6 | -0.2 | 3.5 | 1.3 | 6.5* | 16.3* | 0.8
Clc1cccc(/C=N/Nc2ncnc3ccccc23)c1 | 10.8* | 13.4* | 3.6 | 1.8* | 2.7 | 1.3 | 7.1* | 17.9* | 0.6
Nc1[nH]c(C(=O)c2ccccc2)c(-c2ccc3c(c2)OCO3)c1C(=O)NCCc1c[nH]c2ccccc12 | -0.8 | -2.5 | x | -1.1 | -0.2 | x | x | x | x
CCCN(CCC)S(=O)(=O)c1cccc(-c2csc(C)n2)c1 | -1.7 | -1.6 | -0.4 | -1.5 | -0.7 | x | x | x | x
CCC[C@@H]1CCCC/C=C\CCCC(=O)OCCN1C(=O)OC(C)(C)C | -0.1 | 1.5 | -0.7 | -1.2 | 0.6 | x | x | x | x
Cc1cccc(NC(=S)c2nc3ccccc3s2)c1 | 8.8* | 13.5* | 2.1 | 2.1* | 2.5 | 1.1 | 9.9* | 16.5* | 0.7
CC(=O)Nc1cc2nn(-c3ccccc3)nc2cc1C | 7.0* | 18.1* | -1.3 | 1.4* | 2.5 | 1.8 | 5.4 | 18.6* | 0.7
O=C(Nc1ccccc1)C(=O)c1c[nH]c2ccccc12 | 14.7* | 14.7* | 2.6 | 4.4* | 1.6 | 2.0 | 17.2* | 24.7* | 1.4
COc1ccccc1N1CCN(c2ccc(-c3ccccc3)nn2)CC1 | 7.1* | 18.0* | -3.2 | 1.3* | 3.2 | 0.9 | 4.4 | 8.2 | 0.7
COc1ccc(S[C@]2(C(=O)N(C)C)CC(=O)N(C(=O)/C=C/c3ccccc3)[C@@H]2c2ccc(OC)cc2)cc1 | -1.9 | -1.1 | x | -1.3 | -2.8 | x | x | x | x
Cc1csc2ncc(C(=O)NCCc3ccccc3)c(=O)n12 | 8.7* | 14.0* | 2.3 | 1.9* | 2.5 | 0.4 | 6.3* | 8.6 | 0.3
Clc1ccc(-c2nc3nc4ccccc4nc3n2Cc2ccco2)cc1 | 8.4* | 14.1* | 3.5 | 1.1* | 3.1 | 0.6 | 5.8* | 7.3 | 0.2
Cc1ccccc1N1CCN(C2CCCN(C(=O)CSc3ccccn3)C2)CC1 (configuration not stated) | -0.6 | 2.3 | 0.9 | -1.3 | -0.1 | x | x | x | x
COc1cccc(-c2nc(-c3ccc(Br)o3)no2)c1 | 7.6* | 30.5* | 5.4* | 2.0* | 4.4* | 1.3 | 11.9* | 23.1* | 1.1
Cc1cc(NC(=O)c2ccccc2Cl)ccc1NC(=O)c1ccccc1Cl | -3.3 | -0.8 | -1.1 | 0.0 | -0.2 | x | x | x | x
O=C(Nc1ccc(F)c(Cl)c1)c1cc(C2CCCCN2C(=O)C2CC2)on1 (configuration not stated) | -0.1 | -0.2 | x | -1.4 | -0.2 | x | x | x | x

Bioassay records from PubChem.
